Records with an inconclusive call do not appear. Activity calls are given as the source filed them. How the source made its calls: active means hit-call score of the fitted dose curve at least 0.9, where 1 is the maximum; inconclusive means response in the unintended direction; inactive means score below 0.9.
The molecules below were run against Oxysterols receptor LXR-beta (Homo sapiens) (UniProt P55055) (assay: ATG_LXRb_TRANS: Attagene TRANS-FACTORIAL HepG2 Assay for human Liver X Receptor beta (LXRb) (AID 2282981)). Settings: HepG2 Attagene TRANS GAL4-LXRb reporter, mRNA.
Oxysterols receptor LXR-beta (Homo sapiens), sequence (P55055 whole entry, looked up, the tested form may be a part): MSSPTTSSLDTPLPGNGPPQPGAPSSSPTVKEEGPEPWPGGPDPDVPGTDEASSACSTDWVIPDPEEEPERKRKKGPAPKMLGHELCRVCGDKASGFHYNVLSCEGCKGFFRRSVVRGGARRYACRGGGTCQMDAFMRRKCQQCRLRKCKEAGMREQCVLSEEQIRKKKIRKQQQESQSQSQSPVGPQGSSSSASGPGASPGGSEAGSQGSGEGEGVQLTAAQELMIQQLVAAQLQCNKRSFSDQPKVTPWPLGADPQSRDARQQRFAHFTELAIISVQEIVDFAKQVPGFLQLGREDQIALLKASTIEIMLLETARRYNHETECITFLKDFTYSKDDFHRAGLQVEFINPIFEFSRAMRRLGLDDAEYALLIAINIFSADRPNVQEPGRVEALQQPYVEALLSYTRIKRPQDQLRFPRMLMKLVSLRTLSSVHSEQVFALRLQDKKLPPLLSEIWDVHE
Procedure: ATG_TRANS is a cell-based, multiplexed-readout assay that uses HepG2, a human liver cell line, with measurements taken at 24 hours after chemical dosing in a 24-well plate.ATG_LXRb_TRANS is one of 30 assay component(s) measured or calculated from the ATG_TRANS assay. It is designed to make measurements of mRNA induction, a form of inducible reporter, as detected with fluorescence intensity signals by Reverse transcription polymerase chain reaction (RT-PCR) and Capillary electrophoresis technology.Data from the assay component ATG_LXRb_TRANS was analyzed into 1 assay endpoint. This assay endpoint, ATG_LXRb_TRANS, was analyzed in the positive analysis fitting direction relative to DMSO as the negative control and baseline of activity. Using a type of inducible reporter, measures of mRNA for gain-of-signal activity can be used to understand the reporter gene at the transcription factor-level as they relate to the gene NR1H2. Furthermore, this assay endpoint can be referred to as a primary readout, because this assay has produced multiple assay endpoints where this one serves a reporter gene function. To generalize the intended target to other relatable targets, this assay endpoint is annotated to the nuclear receptor intended target family, where the subfamily is non-steroidal.
Human liver HepG2 cells are transiently transfected with multiple reporter transcription units (MRTUs) in 6-well plates using FuGene 6 reagent (Roche; 3 ml FuGene/1 mg DNA). The MRTU constructs are regulated by a cis-regulating element (promoter). […] A major difference between the CIS and TRANS system is that in CIS activities of endogenous TFs are measured, whereas the TRANS assay evaluates changes in activities of exogenous, chimeric NR-Gal4 proteins. […] At the end of 24 hour incubation, total RNA was isolated using TriZol reagent (Invitrogen). The isolated RNA is then reverse-transcribed using oligo(dT) primer and Mo-MLV reverse transcriptase (Invitrogen) with DNAse I (Ambion) treatment for 30 min. The one-tenth of the produced cDNA was amplified by PCR using Taq DNA polymerase (Invitrogen) and two reporter sequence-specific primers. The PCR products were fluorescently labeled by primer extension with 6-arboxyfluorescein (6-FAM) 5'-labeled reporter sequence-specific primer (2 min at 95 C, 20 s at 68 C and 10 min at 72 C) and these products were digested with 5U of HpaI (New England Biolabs) for 2h at 37 C. The fragments were purified using Qiaquick PCR columns (Qiagen), analyzed on an ABI 3130xL genetic analyzer (Applied Biosystems) with peak positions identified by using a set of X-rhodamine (ROX)-labeled MapMarker1000 molecular weight standards (BioVentures). The raw capillary electrophoresis data was processed using Attagraph software (Attagene).

Q: For `OCCC(F)(F)C(F)(F)C(F)(F)C(F)(F)F`, which outcome is on record?
A: The outcome was “inactive”.

Q: With `FC(F)(F)C(F)(F)C(F)(F)C(F)(F)C(F)(F)C(F)(F)I` as the molecule, how does the outcome read?
A: Its outcome is “inactive”.

Q: How did the outcome turn out when `Nc1ccn([C@@H]2O[C@H](CO)[C@@H](O)[C@@H]2O)c(=O)n1` was run?
A: The outcome was “inactive”.

Q: For `CCCOc1ccc(S(=O)(=O)N2CCN(CC)CC2)cc1-c1nc2c(CC)n(Cc3ccccn3)nc2c(=O)[nH]1`, which outcome is on record?
A: Its outcome is “inactive”.

Q: For `c1ccc2ncccc2c1`, which outcome is on record?
A: The outcome was “inactive”.

Q: For `CC(C)c1nnc2ccc(-c3ocnc3-c3cc(F)ccc3F)cn12`, which outcome is on record?
A: Its outcome is “inactive”.

Q: For `CC(=O)c1ccccc1`, which outcome is on record?
A: Its outcome is “inactive”.

Q: `CCn1nc(C)c2c1C(=O)NCC(c1ccc(O)cc1)=N2` was tested. Which outcome did it give?
A: Its outcome is “inactive”.

Q: For `CCCCCCCCCCCCCCO`, which outcome is on record?
A: Its outcome is “inactive”.

Q: `S=P(N1CC1)(N1CC1)N1CC1` was tested. Which outcome did it give?
A: Its outcome is “inactive”.

Q: With `CC(C)C(=O)Nc1ccc([N+](=O)[O-])c(C(F)(F)F)c1` as the molecule, how does the outcome read?
A: The outcome was “inactive”.

Q: `CC[C@H](C)C(=O)O[C@H]1C[C@H](O)C=C2C=C[C@H](C)[C@H](CC[C@@H](O)C[C@@H](O)CC(=O)O)[C@H]21` was tested. Which outcome did it give?
A: Its outcome is “inactive”.

Q: For `C[Si](C)(C)C(F)(F)C(F)(F)C(F)(F)F`, which outcome is on record?
A: Its outcome is “inactive”.

Q: Which outcome does the source give for `OCC(CO)(CO)CO` here?
A: The outcome was “inactive”.

Q: Which outcome does the source give for `NC(=O)N(O)[C@@H]1COc2cc(OCc3ccccc3)ccc21` here?
A: The outcome was “inactive”.

Q: Which outcome does the source give for `O=C(NO)C1(NS(=O)(=O)c2ccc(Oc3ccc(F)cc3)cc2)CCOCC1` here?
A: Its outcome is “inactive”.

Q: How did the outcome turn out when `O=C(O)[C@H](O)[C@@H](O)C(=O)O` was run?
A: Its outcome is “inactive”.

Q: How did the outcome turn out when `O=C(Cl)C(F)(F)C(F)(F)C(F)(F)C(=O)Cl` was run?
A: Its outcome is “inactive”.

Q: How did the outcome turn out when `CCCCCCCCN(C)C` was run?
A: The outcome was “inactive”.

Q: How did the outcome turn out when `CCCCCCCCCCCCCCCCOS(=O)(=O)O` was run?
A: The outcome was “inactive”.

Q: For `OC(Cn1cncn1)(Cn1cncn1)c1ccc(F)cc1F`, which outcome is on record?
A: Its outcome is “inactive”.

Q: For `Cc1nccn1-c1ccc(Sc2cccc(C3(C(N)=O)CCOCC3)c2)cc1`, which outcome is on record?
A: Its outcome is “inactive”.

Q: With `C[C@@H](Oc1ccc(CNC(=O)c2cccnc2Oc2ccc3c(c2)OCO3)c(F)c1)C(=O)O` as the molecule, how does the outcome read?
A: Its outcome is “inactive”.

Q: For `NNC(=O)c1ccncc1`, which outcome is on record?
A: Its outcome is “inactive”.

Q: Which outcome does the source give for `OCc1ccccc1` here?
A: Its outcome is “inactive”.

Q: For `c1ccc2c(c1)-c1cccc3c1c-2cc1ccccc13`, which outcome is on record?
A: Its outcome is “inactive”.

Q: With `CCCCOC(=O)c1ccccc1` as the molecule, how does the outcome read?
A: The outcome was “inactive”.

Q: With `O=C(O)c1cccc(C(=O)O)c1` as the molecule, how does the outcome read?
A: Its outcome is “inactive”.

Q: `CCCCCCCC/C=C\CCCCCCCC(=O)OC[C@@H](O)[C@H]1OC[C@H](O)[C@H]1O` was tested. Which outcome did it give?
A: Its outcome is “inactive”.

Q: Which outcome does the source give for `OCc1c[nH]c2ccccc12` here?
A: The outcome was “inactive”.

Q: How did the outcome turn out when `Cc1ccc(S(=O)(=O)NC(=O)NN2CCCCCC2)cc1` was run?
A: The outcome was “inactive”.

Q: `NC(=O)N1c2ccccc2C=Cc2ccccc21` was tested. Which outcome did it give?
A: Its outcome is “inactive”.

Q: For `COc1cc2c(c(OC)c1OC)-c1ccc(OC)c(=O)cc1[C@@H](NC(C)=O)CC2`, which outcome is on record?
A: Its outcome is “inactive”.

Q: For `O=c1[nH]cnc2c1ncn2[C@H]1CC[C@@H](CO)O1`, which outcome is on record?
A: The outcome was “inactive”.

Q: `C=CN1CCCC1=O` was tested. Which outcome did it give?
A: Its outcome is “inactive”.

Q: Which outcome does the source give for `NC(N)=O` here?
A: Its outcome is “inactive”.
